Reference: the supplement of paper PMC11732987, “Enantioselective OTUD7B fragment discovery through chemoproteomics screening and high-throughput optimisation” (Communications Chemistry, 2025)

Assays:
Experiment in all cases: log2 ratio of Biotin-Ahx-Ub-VS probe labelling (fragment/DMSO); higher = less target engagement (more negative = stronger competition), active = hit call of the paper (q ≤ 0.05, log2 ratio ≤ -1)
Conditions in all cases: compound concentration: 200 uM; treatment time: 3 h
[1] = molecular target: USP34 (UniProt Q70CQ2)
Procedure, shortened: (§1)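 Labelled DUBs from HEK293T lysate were NeutrAvidin-enriched, digested with LysC and trypsin, and run by diaPASEF LC-MS/MS. Before that, each 495 µg sample in Tris/CHAPS/IGEPAL buffer with protease inhibitors was treated in triplicate with fragment at 200 µM or vehicle for 3 h, then with Biotin-Ahx-Ub-VS at 0.5 µM final for 1 h. Values are average log2 ratios of fragment over vehicle by unpaired t-test, based on global-median-normalised Spectronaut label-free quantities from proteins with ≥2 unique peptides.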

[2] = molecular target: T1, USP36 (UniProt Q9P275)
T1 sequence (whole entry): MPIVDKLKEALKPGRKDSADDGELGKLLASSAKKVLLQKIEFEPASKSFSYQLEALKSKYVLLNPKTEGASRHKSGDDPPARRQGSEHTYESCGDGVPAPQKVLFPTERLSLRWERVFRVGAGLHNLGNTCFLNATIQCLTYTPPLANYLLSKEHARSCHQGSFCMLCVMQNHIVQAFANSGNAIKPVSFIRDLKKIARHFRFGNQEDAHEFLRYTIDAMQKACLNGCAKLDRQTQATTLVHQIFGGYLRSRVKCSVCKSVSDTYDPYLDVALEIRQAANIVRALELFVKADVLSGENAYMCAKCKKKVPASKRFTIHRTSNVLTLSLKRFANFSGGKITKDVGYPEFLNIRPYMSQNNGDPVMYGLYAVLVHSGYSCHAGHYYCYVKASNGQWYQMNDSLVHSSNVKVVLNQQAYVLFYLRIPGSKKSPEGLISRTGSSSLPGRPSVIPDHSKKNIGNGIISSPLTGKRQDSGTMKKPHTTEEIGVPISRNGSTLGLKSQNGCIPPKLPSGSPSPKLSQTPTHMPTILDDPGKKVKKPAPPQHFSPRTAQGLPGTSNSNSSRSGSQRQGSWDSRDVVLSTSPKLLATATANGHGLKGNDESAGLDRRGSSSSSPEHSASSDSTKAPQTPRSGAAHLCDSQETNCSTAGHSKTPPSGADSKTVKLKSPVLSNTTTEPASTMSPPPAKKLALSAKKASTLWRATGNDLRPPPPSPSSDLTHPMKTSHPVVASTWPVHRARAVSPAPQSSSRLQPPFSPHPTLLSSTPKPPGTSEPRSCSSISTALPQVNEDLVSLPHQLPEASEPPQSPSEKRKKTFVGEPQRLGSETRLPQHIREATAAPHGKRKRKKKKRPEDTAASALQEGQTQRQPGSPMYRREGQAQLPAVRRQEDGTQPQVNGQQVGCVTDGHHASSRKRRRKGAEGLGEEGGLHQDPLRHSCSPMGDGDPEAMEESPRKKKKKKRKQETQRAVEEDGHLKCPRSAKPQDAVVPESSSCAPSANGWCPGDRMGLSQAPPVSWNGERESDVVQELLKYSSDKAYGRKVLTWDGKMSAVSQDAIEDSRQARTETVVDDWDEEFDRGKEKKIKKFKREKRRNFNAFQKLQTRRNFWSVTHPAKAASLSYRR
Procedure, shortened: as §1

[3] = molecular target: T2, USP38 (UniProt Q8NB14)
T2 sequence (whole entry): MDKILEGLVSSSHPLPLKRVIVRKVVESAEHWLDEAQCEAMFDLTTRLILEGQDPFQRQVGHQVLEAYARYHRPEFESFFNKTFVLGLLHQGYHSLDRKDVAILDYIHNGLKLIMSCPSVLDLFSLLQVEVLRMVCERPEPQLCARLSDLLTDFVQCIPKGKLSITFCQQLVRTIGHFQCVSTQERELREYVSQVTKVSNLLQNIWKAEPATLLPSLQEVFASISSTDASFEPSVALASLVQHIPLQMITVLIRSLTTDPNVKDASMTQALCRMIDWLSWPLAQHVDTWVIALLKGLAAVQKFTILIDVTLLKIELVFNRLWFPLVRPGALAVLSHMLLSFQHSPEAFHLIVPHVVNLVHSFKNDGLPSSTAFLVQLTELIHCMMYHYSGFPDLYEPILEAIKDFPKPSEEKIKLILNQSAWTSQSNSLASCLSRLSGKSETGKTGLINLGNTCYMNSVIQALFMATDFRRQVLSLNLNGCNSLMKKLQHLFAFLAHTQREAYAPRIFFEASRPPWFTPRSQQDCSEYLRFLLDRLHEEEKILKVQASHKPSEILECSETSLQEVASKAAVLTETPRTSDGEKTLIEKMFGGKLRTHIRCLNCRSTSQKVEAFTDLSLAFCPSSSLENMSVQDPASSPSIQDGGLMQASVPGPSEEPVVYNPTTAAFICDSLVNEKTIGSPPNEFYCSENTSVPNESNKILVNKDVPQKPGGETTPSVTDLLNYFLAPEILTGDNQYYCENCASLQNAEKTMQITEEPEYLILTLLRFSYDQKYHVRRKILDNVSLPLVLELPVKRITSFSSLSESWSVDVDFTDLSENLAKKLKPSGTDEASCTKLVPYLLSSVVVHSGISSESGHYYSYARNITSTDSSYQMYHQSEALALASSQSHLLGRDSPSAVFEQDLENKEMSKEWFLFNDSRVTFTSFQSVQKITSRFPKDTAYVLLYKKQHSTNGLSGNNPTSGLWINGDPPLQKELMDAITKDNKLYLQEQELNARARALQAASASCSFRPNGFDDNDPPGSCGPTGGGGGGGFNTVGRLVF
Procedure, shortened: as §1

[4] = molecular target: T3, USP39 (UniProt Q53GS9)
T3 sequence (whole entry): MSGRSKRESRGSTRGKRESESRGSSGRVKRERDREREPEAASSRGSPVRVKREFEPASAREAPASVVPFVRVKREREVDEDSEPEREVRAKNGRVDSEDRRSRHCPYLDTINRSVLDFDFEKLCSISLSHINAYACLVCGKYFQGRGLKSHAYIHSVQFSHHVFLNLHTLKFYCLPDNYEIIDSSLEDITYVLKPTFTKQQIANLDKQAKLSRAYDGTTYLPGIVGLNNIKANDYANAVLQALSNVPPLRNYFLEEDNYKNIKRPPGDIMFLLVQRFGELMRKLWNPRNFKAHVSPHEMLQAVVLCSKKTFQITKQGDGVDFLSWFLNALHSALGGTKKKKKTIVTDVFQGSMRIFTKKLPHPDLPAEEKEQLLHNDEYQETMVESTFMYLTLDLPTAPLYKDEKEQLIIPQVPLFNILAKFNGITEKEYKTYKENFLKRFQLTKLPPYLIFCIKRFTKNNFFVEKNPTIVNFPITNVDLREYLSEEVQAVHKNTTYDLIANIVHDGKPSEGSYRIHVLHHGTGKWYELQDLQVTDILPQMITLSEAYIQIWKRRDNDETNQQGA
Procedure, shortened: as §1

[5] = molecular target: T4, USP4 (UniProt Q13107)
T4 sequence (whole entry): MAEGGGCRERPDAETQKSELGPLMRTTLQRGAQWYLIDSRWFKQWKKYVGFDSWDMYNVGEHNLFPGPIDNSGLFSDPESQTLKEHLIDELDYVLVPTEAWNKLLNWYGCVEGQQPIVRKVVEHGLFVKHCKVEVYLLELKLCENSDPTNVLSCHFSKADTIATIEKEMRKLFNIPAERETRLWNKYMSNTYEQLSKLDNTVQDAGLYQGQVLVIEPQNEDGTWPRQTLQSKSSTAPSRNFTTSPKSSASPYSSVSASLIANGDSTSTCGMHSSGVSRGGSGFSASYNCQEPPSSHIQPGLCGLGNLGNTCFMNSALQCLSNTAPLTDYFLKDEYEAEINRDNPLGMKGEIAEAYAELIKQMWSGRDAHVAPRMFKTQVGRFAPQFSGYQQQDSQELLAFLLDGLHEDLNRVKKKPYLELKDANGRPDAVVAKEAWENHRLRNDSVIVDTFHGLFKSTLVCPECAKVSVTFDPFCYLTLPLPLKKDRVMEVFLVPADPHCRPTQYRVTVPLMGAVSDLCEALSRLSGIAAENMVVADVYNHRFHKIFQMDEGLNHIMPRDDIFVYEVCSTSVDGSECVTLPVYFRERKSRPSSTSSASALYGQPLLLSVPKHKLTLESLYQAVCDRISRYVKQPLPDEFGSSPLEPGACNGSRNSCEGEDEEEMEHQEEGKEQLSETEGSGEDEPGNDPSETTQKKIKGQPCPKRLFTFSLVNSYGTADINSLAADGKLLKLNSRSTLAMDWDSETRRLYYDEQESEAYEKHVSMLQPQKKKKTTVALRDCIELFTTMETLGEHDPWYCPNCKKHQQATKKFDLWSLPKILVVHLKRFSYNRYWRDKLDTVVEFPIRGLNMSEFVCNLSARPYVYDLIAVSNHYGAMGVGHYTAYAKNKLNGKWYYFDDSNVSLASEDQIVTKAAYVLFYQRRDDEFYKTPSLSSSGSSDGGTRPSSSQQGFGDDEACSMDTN
Procedure, shortened: as §1

Measured: log2 ratio of Biotin-Ahx-Ub-VS probe labelling

USP34, sequence (Q70CQ2 whole entry, the tested form may be a part): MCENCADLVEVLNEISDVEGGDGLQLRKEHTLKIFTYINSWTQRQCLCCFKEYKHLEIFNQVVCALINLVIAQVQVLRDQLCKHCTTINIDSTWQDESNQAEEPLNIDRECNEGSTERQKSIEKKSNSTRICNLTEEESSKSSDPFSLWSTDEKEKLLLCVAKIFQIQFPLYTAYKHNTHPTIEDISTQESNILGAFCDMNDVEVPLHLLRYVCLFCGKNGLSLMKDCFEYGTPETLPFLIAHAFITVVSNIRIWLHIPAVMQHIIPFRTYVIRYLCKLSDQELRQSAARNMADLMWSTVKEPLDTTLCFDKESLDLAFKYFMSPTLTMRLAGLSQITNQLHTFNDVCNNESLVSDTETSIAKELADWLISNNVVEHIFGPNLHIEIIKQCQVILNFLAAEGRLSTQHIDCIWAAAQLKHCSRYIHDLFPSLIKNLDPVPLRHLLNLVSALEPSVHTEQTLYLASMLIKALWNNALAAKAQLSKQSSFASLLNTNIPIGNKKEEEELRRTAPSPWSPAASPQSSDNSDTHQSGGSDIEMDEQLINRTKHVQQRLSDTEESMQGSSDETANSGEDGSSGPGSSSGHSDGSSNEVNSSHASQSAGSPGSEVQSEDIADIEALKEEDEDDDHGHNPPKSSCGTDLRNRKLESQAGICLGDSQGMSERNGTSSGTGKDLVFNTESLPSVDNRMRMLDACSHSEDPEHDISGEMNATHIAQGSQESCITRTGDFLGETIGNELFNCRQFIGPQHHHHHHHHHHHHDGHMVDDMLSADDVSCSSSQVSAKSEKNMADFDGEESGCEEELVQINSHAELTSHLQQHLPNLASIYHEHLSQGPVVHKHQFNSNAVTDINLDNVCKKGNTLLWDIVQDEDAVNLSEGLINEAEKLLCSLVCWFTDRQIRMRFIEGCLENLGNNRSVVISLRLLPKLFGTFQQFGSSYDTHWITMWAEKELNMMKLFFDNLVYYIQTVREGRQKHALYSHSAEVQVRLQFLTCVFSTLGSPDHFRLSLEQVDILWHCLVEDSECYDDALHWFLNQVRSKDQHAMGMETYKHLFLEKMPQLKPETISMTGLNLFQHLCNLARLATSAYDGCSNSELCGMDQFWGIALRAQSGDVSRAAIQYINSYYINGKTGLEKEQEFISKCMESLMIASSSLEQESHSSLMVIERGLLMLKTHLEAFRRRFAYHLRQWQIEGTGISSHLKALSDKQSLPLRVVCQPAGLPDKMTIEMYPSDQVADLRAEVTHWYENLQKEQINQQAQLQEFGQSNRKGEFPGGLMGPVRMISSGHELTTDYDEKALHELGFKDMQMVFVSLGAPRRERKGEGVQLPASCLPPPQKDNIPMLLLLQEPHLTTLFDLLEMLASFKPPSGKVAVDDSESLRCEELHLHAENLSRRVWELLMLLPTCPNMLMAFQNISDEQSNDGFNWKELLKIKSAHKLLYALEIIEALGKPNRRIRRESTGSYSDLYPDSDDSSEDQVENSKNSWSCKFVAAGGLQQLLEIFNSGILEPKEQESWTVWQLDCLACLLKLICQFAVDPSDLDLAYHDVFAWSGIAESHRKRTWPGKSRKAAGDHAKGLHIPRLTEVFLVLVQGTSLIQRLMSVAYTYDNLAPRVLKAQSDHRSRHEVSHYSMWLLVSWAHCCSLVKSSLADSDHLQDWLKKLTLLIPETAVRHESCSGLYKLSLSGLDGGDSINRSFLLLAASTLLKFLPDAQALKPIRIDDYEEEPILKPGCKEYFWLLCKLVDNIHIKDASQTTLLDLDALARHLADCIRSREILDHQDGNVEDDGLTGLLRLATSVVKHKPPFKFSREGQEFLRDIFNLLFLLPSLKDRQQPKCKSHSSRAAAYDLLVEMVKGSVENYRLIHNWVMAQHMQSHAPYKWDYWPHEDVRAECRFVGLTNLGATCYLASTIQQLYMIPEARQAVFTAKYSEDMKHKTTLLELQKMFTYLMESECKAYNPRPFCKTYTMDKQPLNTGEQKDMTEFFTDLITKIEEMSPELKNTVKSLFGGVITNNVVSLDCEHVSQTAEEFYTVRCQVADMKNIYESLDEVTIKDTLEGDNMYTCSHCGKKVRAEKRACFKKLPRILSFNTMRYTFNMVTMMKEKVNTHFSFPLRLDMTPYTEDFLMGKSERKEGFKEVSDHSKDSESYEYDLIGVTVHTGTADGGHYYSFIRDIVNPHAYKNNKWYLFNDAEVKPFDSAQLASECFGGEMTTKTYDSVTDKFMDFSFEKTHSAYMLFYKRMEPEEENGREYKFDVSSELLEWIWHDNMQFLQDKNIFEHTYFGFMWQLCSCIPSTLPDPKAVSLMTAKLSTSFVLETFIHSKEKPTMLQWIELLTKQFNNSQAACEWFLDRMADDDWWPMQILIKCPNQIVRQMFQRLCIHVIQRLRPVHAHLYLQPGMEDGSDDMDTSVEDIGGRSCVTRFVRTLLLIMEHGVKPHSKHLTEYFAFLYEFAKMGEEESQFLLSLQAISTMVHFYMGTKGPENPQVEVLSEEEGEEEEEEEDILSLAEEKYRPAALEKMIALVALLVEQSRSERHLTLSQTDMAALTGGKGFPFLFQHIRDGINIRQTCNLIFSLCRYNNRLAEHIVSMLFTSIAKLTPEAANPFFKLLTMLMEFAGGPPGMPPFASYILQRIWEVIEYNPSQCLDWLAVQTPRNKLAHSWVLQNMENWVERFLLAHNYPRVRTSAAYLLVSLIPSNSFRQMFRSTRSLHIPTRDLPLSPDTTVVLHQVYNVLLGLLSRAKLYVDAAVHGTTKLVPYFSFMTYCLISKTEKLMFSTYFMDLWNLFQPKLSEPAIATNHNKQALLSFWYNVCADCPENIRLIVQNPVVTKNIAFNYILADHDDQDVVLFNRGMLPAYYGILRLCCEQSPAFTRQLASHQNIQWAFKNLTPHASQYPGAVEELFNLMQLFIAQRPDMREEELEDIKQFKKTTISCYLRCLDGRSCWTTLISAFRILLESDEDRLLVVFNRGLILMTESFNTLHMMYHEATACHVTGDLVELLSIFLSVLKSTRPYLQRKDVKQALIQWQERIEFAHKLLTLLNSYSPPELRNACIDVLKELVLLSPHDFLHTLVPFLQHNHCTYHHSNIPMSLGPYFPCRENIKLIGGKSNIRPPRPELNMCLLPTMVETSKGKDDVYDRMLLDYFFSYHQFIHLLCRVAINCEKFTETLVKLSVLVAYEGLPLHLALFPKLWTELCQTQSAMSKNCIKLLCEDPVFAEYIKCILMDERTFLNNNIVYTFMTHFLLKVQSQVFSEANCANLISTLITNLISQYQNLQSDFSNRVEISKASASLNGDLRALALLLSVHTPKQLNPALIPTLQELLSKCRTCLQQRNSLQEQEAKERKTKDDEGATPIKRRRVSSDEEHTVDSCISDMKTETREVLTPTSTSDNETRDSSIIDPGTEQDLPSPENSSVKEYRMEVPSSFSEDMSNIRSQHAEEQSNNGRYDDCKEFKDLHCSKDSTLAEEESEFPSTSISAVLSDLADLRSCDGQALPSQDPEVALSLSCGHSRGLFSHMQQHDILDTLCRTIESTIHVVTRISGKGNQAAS

CC1Cc2ccccc2N1C(=O)CCl (stereo not given)
inactive: [1] -0.159 | [2] 0.0162 | [3] -0.00784 | [4] -0.0124 | [5] -0.603
